Measurements reported in PubChem BioAssay (NCATS).
Inconclusive results are not listed. Calls of active or inactive are those of the source. Unless noted, calls come from the whole dose curve; as a rule, active = well fitted curve in either direction with a large enough effect (not every such curve was filed as active); inconclusive = small, poorly fitted or top-dose-only effect, or another doubt; inactive = flat fitted curve, though single readings scatter.

Tests used:
[1] = target: Lysosomal acid glucosylceramidase (Homo sapiens) (UniProt P04062); experiment: Glucocerebrosidase-p2 (AID 348; in the data active = potency below about 10 µM; note: potency is the fitted concentration of half-maximal effect); conditions: purified GBA, blue fluorogenic substrate, 40 min
Outline: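 Compounds titrated from 0.6 nM upwards against 0.2 nM enzyme in pH 5.9 citric acid/KH2PO4, taurocholate, tween-20; blue fluorogenic substrate 80 uM, 40 min room temperature, stopped and read Ex 365/Em 440 for AC50.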

[2] = AP1 Signaling Pathway (AID 357); conditions: ME-180 AP-1-bla reporter, EGF-induced, beta-lactamase ratio, 5 h; at 7.69 µM (top of the series) unless noted;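 note: ME-180 reporter cells stimulated with EGF at its EC50 level; % is set by controls: 0 for no effect and ±100 for the full control effect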
Outline: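 Beta-lactamase reporter under AP-1 response element, ME-180 background. Stimulus: EC50 EGF. Compound exposure 5 h, 37 °C. Detection: CCF4, 2.5 h RT, 460/530 nm. Values: AC50 from titration.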

[3] = Stat Signaling Pathway (AID 446); conditions: ME-180 SIE beta-lactamase reporter, IL-6 stimulated, 5 h; at 7.69 µM (top of the series) unless noted;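 note: ME-180 cervical cancer cells given 40 pM IL-6 alongside compound; SIE-controlled beta-lactamase reporter measured as 460/530 nm FRET emission ratio; % is set by controls: 0 for no effect and ±100 for the full control effect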
Outline: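 ME-180 cells carrying a SIE-driven beta-lactamase reporter are stimulated with 40 pM IL-6 for 5 h at 37C in the presence of compound. The 460/530 nm FRET substrate ratio is read after 2.5 h at RT. Data are normalised to 300 pM IL-6 and to 125 nM JAK inhibitor controls.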

[4] = target: Glucocorticoid receptor (Homo sapiens) (UniProt P04150); experiment: GR-EFC Redistribution (AID 451; calls by dose curve; note: potency is the fitted concentration of half-maximal effect); conditions: CHO-K1 GR-EFC translocation, beta-gal luminescence, 2 h
Outline: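 CHO-K1 cells stably expressing nuclear-localized β-gal enzyme acceptor and GR fused C-terminally to the enzyme donor fragment; ligand-driven nuclear translocation restores β-gal by complementation. Compounds titrated up to 46 uM final, 2 h at 37 °C; luminescence read.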

[5] = target: Mitogen-activated protein kinase 10 (Mus musculus) (UniProt Q61831); experiment: JNK3 AlphaScreen Assay (AID 530); conditions: JNK3 lysate, c-Jun phosphorylation; series mostly up to 57.1 µM;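 note: kinase came from lysate of stimulated human HepG2 cells; signal reports phosphorylation of biotinylated GST-cJun 1-79 at Ser73 with 10 µM ATP; % is set by controls: 0 for no effect and ±100 for the full control effect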
Outline: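 JNK3 came from HepG2 lysates pre-activated with IL-1beta and TNF-alpha and phosphorylated biotinylated GST-cJun (1-79) at 10 uM ATP, pH 7.6, room temperature. Compounds were titrated. AlphaScreen signal used anti-phospho-cJun (Ser73) antibody.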

[6] = target: 3',5'-cyclic-AMP phosphodiesterase 4B (Homo sapiens) (UniProt Q07343); experiment: qHTS Assay for Inhibitors of PDE-IV (AID 607; active = well fitted activation curve with a large enough effect in the main read-out, with a control signal flat, not every such curve was filed as active; note: % of control where 0% means no effect); conditions: HEK293 ACTOne CNG channel cells, membrane potential fluorescence; series mostly up to 22.9 µM
Outline: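 HEK293 ACTOne cells with CNG channel (1000/well), endogenous PDE4; membrane potential dye, compounds up to 22.9 uM final. Fluorescence Ex 535/Em 590; RO 20-1724 (100 uM final) as reference.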

[7] = qHTS Assay for Lipid Storage Modulators (AID 1519; calls by dose curve); conditions: Drosophila S3 cells, BODIPY lipid droplet/cell ratio, laser cytometry, cells loaded with oleic acid; for activity change, negative = inhibition: at 57.5 µM (top of the series)
Outline: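 Cells seeded at 5,000 per well were treated with compounds over a concentration series and loaded with oleic acid (400 uM, as added). Lipid droplet fluorescence (488 nm excitation, 500-530 nm channel) was read by laser-scanning cytometry and normalized to 20 uM Triacsin C.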

[8] = Primary qHTS for small molecule stabilizers of the endoplasmic reticulum resident proteome: Secreted ER Calcium Modulated Protein (SERCaMP) assay (AID 1508630; active = well fitted curve in the direction sought with a large enough effect; an effect the other way counts as inactive or inconclusive; note: % is set by controls: 0 for no effect and ±100 for the full control effect); conditions: SH-SY5Y GLuc-SERCaMP (Gaussia luciferase released on ER calcium loss) secretion, thapsigargin, luminescence; series mostly up to 38.4 µM
Outline: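 GLuc-SERCaMP-expressing SH-SY5Y cells, pretreated 16 h with compound, are challenged with thapsigargin to empty ER calcium stores; after 4 h, coelenterazine is added directly to the medium and luminescence is imaged.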

[9] = target: Cytochrome P450 1A2 (Homo sapiens) (UniProt P05177); experiment: p450-cyp1a2 (AID 410; calls by dose curve; note: potency is the fitted concentration of half-maximal effect); conditions: recombinant CYP1A2, luciferin-ME demethylation, luminescence; series mostly up to 57 µM
Outline: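 Inhibition was calculated relative to 57 uM furafylline (full inhibition). The reaction used human CYP1A2 at 20nM with Luciferin-ME at its Km, 100uM, driven by an NADPH-regenerating system for 60 min at room temperature.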

[10] = NFAT Signaling Pathway (AID 444); conditions: Jurkat NFAT-bla M1, carbachol, beta-lactamase ratio, 5 h; at 7.69 µM (top of the series) unless noted
Outline: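 Jurkat cells carrying an NFAT-driven β-lactamase reporter and co-transfected muscarinic M1 receptor were treated with compound plus carbachol (1 uM final, an EC50 level) for 5 h at 37 °C. CCF4 loading followed for 1 h at RT; 460/530 nm ratio gave %activity.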

[11] = target: Glucocorticoid receptor (Homo sapiens) (UniProt P04150); experiment: GR-GFP Redistribution (AID 450;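 active = compounds whose dose series gives a full or clear partial fitted curve of increased nuclear translocation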; note: potency is the fitted concentration of half-maximal effect); conditions: U2OS GR-GFP nuclear translocation, laser cytometry, 2 h
[12] = target: Cytochrome P450 3A4 (Homo sapiens) (UniProt P08684); experiment: qHTS Assay for Activators of Cytochrome P450 3A4 (AID 885; active = well fitted curve in the direction sought with a large enough effect; an effect the other way counts as inactive or inconclusive; note: nearly all actives have a fitted effect of over 65% in size); conditions: recombinant CYP3A4, Luciferin-PPXE luminescence, 60 min; series mostly up to 57.1 µM
Outline: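 Human CYP3A4 (20 nM) with Luciferin-PPXE at 25 uM (its KM) in 200 mM KPO4; 10 min compound preincubation, then NADPH regeneration and 60 min reaction at RT. Luciferin read by luminescence; normalized to 57 uM ketoconazole full inhibition.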

[13] = Confirmation and Secondary Assay for Modulators of Hemoglobin Beta Chain Splicing at IVS2 654 locus (AID 910; active = well fitted curve in the direction sought with a large enough effect; an effect the other way counts as inactive or inconclusive;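 note: per-well total GFP intensity by laser scanning cytometry after 2-day treatment; % of control where 0% means no effect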); conditions: HeLa EGFP-654 splicing reporter, GFP fluorescence, 48 h; series mostly up to 38.3 µM
Outline: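 HeLa cells stably carrying EGFP interrupted by mutant beta-globin IVS2-654 intron (CMV-driven) were treated with compound for 2 days at 37C; corrected splicing was scored as total peak GFP intensity per well (488 nm excitation, 500-520 nm emission).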

[14] = Confirmation and Secondary Assay for Modulators of Hemoglobin Beta Chain Splicing at IVS2 705 locus (AID 930; active = well fitted curve in the direction sought with a large enough effect; an effect the other way counts as inactive or inconclusive;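 note: HeLa cells stably expressing the EGFP-705 splicing reporter; GFP fluorescence per well restored by corrected splicing of the IVS2-705 intron in EGFP; % of control where 0% means no effect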); conditions: HeLa EGFP-705 splicing reporter, GFP fluorescence, 48 h; series mostly up to 38.3 µM
Outline: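 Secondary splice-site specificity test uses HeLa expressing CMV-driven EGFP interrupted by IVS2-705; cells were treated 2 days at 37C with 500 nM antisense PNA as positive control.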

[15] = target: Ubiquitin carboxyl-terminal hydrolase 1 (Homo sapiens) (UniProt O94782); experiment: Inhibitors of USP1/UAF1: Pilot qHTS (AID 504865; active = well fitted curve in the direction sought with a large enough effect; an effect the other way counts as inactive or inconclusive;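 note: rhodamine fluorescence freed from ubiquitin-rhodamine substrate followed over time; top concentration of the series differs between compounds; % is set by controls: 0 for no effect and ±100 for the full control effect; nearly all actives have a fitted effect of over 35% in size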); conditions: purified USP1/UAF1, Ub-rhodamine cleavage fluorescence; series mostly up to 54.9 µM
Outline: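 Kinetic fluorescence assay: 1nM USP1/UAF1, 15 min compound preincubation, then 150nM Ub-Rho; 480/540 nm.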

[16] = target: Cytochrome P450 2C19 (Homo sapiens) (UniProt P33261); experiment: qHTS Assay for Inhibitors and Substrates of Cytochrome P450 2C19 (AID 899; active = well fitted curve in the direction sought with a large enough effect; an effect the other way counts as inactive or inconclusive; note: potency is the fitted concentration of half-maximal effect; nearly all actives have a fitted effect of over 60% in size); conditions: recombinant CYP2C19, luciferin-H EGE luminescence; series mostly up to 57.1 µM
Outline: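 In 50mM KPO4, the reaction held 5nM enzyme and KM-level (10uM) Luciferin-H EGE; it ran 60 min at 37C after NADPH regeneration and a 10 min compound preincubation. Luminescence values were scaled to 57uM ketoconazole as complete inhibition.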

[17] = target: Cytochrome P450 3A4 (Homo sapiens) (UniProt P08684); experiment: qHTS Assay for Inhibitors and Substrates of Cytochrome P450 3A4 (AID 884; active = well fitted curve in the direction sought with a large enough effect; an effect the other way counts as inactive or inconclusive; note: potency is the fitted concentration of half-maximal effect; nearly all actives have a fitted effect of over 50% in size); conditions: recombinant CYP3A4, Luciferin-PPXE luminescence; series mostly up to 57.1 µM
Outline: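 20 nM human CYP3A4 with 25 uM Luciferin-PPXE (at KM) in 200 mM KPO4, preincubated 10 min with compound; NADPH regeneration started a 60 min RT reaction. Luciferin detected by luminescence, normalized to 57 uM ketoconazole as full inhibition.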

[18] = measured here: cell count channel max response
[19] = measured here: lipid channel max response

Sequence of Glucocorticoid receptor (Homo sapiens) (P04150 whole entry, looked up, the tested form may be a part): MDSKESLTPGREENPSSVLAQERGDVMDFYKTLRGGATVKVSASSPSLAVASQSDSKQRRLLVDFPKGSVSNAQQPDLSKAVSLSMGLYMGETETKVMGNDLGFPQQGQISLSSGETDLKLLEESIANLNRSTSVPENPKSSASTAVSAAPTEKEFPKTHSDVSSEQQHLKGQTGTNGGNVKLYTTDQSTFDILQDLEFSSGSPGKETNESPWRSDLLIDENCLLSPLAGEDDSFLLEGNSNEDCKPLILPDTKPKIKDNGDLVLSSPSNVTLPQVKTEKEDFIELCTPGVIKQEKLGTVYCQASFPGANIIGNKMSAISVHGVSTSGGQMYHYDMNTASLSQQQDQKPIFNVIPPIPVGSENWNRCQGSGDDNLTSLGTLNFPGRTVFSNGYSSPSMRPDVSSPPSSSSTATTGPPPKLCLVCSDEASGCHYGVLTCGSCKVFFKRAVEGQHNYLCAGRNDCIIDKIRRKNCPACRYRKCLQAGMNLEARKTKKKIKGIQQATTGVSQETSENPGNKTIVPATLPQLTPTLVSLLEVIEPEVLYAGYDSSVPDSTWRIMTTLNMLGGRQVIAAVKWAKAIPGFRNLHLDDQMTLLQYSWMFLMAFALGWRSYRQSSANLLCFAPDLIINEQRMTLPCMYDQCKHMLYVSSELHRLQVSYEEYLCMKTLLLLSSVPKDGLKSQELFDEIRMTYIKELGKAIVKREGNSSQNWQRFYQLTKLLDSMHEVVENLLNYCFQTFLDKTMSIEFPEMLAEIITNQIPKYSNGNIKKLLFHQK
Sequence of Lysosomal acid glucosylceramidase (Homo sapiens) (P04062 whole entry, looked up): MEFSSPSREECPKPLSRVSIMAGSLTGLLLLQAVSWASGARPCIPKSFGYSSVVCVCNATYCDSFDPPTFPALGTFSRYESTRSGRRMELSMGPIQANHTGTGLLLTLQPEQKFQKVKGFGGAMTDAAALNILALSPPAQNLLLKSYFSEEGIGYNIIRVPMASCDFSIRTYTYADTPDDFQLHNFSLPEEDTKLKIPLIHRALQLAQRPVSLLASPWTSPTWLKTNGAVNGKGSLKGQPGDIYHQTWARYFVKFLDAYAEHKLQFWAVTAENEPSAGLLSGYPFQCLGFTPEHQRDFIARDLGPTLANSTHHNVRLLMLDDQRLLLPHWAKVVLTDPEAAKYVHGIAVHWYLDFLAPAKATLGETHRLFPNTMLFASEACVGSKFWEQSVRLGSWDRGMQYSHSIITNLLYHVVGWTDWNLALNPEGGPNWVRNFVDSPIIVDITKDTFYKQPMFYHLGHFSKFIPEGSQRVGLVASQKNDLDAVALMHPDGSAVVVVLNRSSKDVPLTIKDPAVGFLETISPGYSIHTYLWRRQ
Sequence of Cytochrome P450 3A4 (Homo sapiens) (P08684 whole entry, looked up): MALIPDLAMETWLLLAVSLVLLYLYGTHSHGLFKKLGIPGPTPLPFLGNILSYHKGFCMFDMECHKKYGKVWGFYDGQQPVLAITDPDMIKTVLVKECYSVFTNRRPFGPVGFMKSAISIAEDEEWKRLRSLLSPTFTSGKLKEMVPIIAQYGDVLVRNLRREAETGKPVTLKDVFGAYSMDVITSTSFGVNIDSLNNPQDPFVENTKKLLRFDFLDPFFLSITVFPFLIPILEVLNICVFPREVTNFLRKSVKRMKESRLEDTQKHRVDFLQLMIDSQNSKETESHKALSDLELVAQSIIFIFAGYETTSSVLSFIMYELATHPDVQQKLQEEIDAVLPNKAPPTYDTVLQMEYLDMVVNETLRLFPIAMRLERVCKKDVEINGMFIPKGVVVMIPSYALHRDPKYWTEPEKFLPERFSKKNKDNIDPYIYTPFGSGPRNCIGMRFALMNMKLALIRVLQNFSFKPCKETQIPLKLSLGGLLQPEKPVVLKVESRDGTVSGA
Sequence of 3',5'-cyclic-AMP phosphodiesterase 4B (Homo sapiens) (Q07343 whole entry, looked up): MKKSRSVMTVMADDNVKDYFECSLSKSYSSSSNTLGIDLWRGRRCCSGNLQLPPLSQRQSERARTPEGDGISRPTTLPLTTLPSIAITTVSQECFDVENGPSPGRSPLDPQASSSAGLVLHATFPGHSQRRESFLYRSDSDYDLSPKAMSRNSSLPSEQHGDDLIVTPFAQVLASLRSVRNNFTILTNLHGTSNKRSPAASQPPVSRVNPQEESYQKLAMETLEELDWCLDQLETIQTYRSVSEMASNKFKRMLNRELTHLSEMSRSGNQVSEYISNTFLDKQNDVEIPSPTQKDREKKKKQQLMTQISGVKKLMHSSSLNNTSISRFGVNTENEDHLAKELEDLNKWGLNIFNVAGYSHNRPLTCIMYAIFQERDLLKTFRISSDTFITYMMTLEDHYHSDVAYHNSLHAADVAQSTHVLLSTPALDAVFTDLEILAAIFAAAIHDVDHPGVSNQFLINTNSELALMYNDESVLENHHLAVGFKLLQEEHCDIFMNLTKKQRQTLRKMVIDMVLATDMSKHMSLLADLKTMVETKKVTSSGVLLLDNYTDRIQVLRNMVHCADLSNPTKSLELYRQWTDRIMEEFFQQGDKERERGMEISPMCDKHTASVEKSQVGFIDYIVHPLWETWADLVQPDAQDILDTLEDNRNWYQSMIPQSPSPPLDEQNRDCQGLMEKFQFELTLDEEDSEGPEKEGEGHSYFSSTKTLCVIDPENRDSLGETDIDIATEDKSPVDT
Sequence of Ubiquitin carboxyl-terminal hydrolase 1 (Homo sapiens) (O94782 whole entry, looked up): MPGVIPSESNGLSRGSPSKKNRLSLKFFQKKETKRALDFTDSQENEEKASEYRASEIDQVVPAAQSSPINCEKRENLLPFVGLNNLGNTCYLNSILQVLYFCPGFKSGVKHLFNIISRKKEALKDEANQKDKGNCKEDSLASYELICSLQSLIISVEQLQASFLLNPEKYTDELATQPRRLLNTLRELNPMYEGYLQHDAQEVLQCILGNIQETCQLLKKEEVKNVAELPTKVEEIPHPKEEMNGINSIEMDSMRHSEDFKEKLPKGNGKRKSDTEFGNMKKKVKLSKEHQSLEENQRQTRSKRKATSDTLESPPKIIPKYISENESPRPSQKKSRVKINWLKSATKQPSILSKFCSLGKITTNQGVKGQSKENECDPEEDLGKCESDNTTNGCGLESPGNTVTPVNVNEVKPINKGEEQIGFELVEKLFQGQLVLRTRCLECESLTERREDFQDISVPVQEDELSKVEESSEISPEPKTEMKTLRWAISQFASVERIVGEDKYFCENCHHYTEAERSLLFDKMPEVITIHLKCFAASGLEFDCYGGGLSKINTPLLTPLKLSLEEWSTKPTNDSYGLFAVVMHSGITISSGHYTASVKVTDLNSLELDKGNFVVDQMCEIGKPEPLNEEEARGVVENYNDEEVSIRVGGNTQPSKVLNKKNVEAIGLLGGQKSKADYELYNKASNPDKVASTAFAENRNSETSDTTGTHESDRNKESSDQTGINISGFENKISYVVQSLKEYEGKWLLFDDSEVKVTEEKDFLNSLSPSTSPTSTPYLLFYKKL
Sequence of Cytochrome P450 1A2 (Homo sapiens) (P05177 whole entry, looked up): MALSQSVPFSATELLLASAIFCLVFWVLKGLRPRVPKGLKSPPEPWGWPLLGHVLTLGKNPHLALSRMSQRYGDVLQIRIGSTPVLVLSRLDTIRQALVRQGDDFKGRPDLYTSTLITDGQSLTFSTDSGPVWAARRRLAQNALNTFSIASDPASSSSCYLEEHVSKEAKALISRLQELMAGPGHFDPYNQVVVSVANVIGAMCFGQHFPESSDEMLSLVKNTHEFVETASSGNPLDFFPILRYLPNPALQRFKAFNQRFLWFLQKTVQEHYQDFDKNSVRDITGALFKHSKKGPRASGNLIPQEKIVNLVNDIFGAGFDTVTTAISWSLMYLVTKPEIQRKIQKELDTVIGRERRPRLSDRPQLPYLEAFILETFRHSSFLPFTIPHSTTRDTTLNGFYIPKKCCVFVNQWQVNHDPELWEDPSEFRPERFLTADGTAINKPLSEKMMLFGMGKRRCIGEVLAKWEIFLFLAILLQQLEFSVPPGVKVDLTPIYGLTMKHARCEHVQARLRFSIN
Sequence of Cytochrome P450 2C19 (Homo sapiens) (P33261 whole entry, looked up): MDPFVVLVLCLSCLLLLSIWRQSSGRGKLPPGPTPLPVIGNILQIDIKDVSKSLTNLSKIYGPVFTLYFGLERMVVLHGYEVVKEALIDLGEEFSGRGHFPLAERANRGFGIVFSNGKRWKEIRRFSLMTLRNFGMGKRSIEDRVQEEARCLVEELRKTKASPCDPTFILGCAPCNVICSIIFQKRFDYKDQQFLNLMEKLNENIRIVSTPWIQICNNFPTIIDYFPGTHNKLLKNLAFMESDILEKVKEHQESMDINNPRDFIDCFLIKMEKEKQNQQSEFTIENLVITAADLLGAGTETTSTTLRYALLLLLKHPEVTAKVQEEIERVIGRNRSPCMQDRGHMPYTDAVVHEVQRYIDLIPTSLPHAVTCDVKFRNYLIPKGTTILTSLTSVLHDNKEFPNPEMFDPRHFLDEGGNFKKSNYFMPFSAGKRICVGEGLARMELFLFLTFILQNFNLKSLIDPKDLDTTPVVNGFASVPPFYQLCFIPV

COCC(=O)N1CCC2(CC1)CCN(c1ccncc1)CC2
-6.96%: max response [7, 18]
-10.2%: max response [7, 19]
inactive: Potency [1] > 11.4 µM | activity change, negative = inhibition [2] 7.44% | activity, negative = inhibition [3] 16.3% | Potency [4] > 46 µM | Potency [5] | Potency [6] | activity change, negative = inhibition [7] -1.56% | outcome [8]

Cn1cccc1C(=O)N1CCC2(CCN(Cc3ccc(C#N)cc3)CC2)CC1
inactive: Potency [1] > 11.4 µM | activity change, negative = inhibition [2] 11.1% | activity, negative = inhibition [3] -2.38% | Potency [4] > 46 µM | Potency [5] | Potency [6] | activity change, negative = inhibition [7] 0.873% | outcome [8]
9.77%: max response [7, 19]
7.43%: max response [7, 18]

O=C(c1cccc(F)c1)N1CCC2(CC1)CN(c1ccccn1)C2
17.7%: max response [7, 18]
inactive: Potency [1] > 11.4 µM | activity change, negative = inhibition [2] 6.77% | activity, negative = inhibition [3] -12.3% | Potency [4] > 46 µM | Potency [6] | activity change, negative = inhibition [7] 6.42% | outcome [8]
16%: max response [7, 19]

CC(C)CN1CC2(CCN(C(=O)c3ccco3)CC2)C1
8.53%: max response [7, 18]
inactive: Potency [1] > 11.4 µM | activity change, negative = inhibition [2] 6.73% | Potency [4] > 46 µM | Potency [5] | Potency [6] | activity change, negative = inhibition [7] -2.08% | outcome [8]
7.7%: max response [7, 19]

O=C(c1cccc(F)c1)N1CCC2(CCCN(c3ccncc3)C2)CC1
inactive: Potency [1] > 11.4 µM | activity change, negative = inhibition [2] 8.58% | activity, negative = inhibition [3] -8.19% | Potency [4] > 46 µM | Potency [5] | Potency [6] | activity change, negative = inhibition [7] 3.69% | outcome [8]
9.25%: max response [7, 18]
16.5%: max response [7, 19]

CN(C)Cc1ccccc1-c1ccc2ncnc(N3CCOCC3)c2c1
6.66%: max response [7, 18]
inactive: Potency [1] > 11.4 µM | activity change, negative = inhibition [10] 2.99% | activity, negative = inhibition [3] 12.4% | Potency [11] > 46 µM | Potency [4] > 46 µM | Potency [5] | Potency [12] | Potency [13] | outcome [14] | activity change, negative = inhibition [7] 9.22% | Potency [15] | outcome [8]
active: Potency [9] 15.8 µM
17.3%: max response [7, 19]

COC(=O)N1CCC2(CCCN(c3ccccn3)C2)CC1
13.5%: max response [7, 18]
inactive: Potency [1] > 11.4 µM | activity change, negative = inhibition [2] -5.95% | activity, negative = inhibition [3] -6.11% | Potency [4] > 46 µM | Potency [5] | Potency [6] | activity change, negative = inhibition [7] 1.3% | outcome [8]
15.8%: max response [7, 19]
active: Potency [16] 3.16 µM

COc1ccc(NC(=O)N2CCCC3(CCN(S(=O)(=O)c4ccccc4)CC3)C2)cc1
active: Potency [17] 7.94 µM
10.9%: max response [7, 19]
6.07%: max response [7, 18]
inactive: Potency [1] > 11.4 µM | activity change, negative = inhibition [2] -4.9% | activity, negative = inhibition [3] -19% | Potency [4] > 46 µM | Potency [5] | Potency [6] | Potency [12] | activity change, negative = inhibition [7] 2.57% | outcome [8]
